Bioassay records as filed in PubChem BioAssay.
Many of the other results were omitted from the sample, so hits are more common in it than they were.
GBA enhancer = increases beta-glucosidase activity in Gaucher fibroblasts; activation, % at 10 µM; 30,000 tested, 0.44% active; L444P Gaucher fibroblasts, 4-MU-glucoside fluorescence, 3 days; in the data active = activation above about 65%
Numbers stand for hits; – = inactive.

SMILES	GBA enhancer
O=C(CNS(=O)(=O)c1ccc(Br)s1)N1CCC2(CC1)OCCO2	–
Cc1cccnc1-n1c(CN2C(=O)c3ccccc3C2=O)nc2ccccc2c1=O	–
Cc1ccc(C2(O)CCN3CCCCC32)cc1 (centres undefined)	–
COC(=O)C(O)(c1cn(C)c2ccccc12)C(F)(F)F (centres undefined)	–
O=C1CC(=O)N(c2ccc3c(c2)OCO3)C(=O)N1	81
COCc1cc(C2SCC(=O)Nc3c2c(=O)[nH]n3C(C)C)ccc1OC (centres undefined)	–
O=c1cccc2n1CC1CC2CN(Cc2cccc(Cl)c2Cl)C1 (centres undefined)	404
CCC(COC(=O)c1cc(OC)c(OC)c(OC)c1)(c1ccccc1)N(C)C (centres undefined)	–
CCCCC12CNCC(C)(CNC1)C2=O	–
O=C(c1ccc2nc3ccc(Cl)cc3c(=O)n2c1)N1CCC2(CC1)OCCO2	–
